# Experimental data: the supplement of paper PMC12067926
# Test system: Rhizobium 1 (Rhizobium herbae)
# Assay: relative growth (AUC of 72 h growth curve relative to DMSO control, dAUC) (ratio); higher = more growth (less inhibition), active = hit call of the paper
# Settings: 20 µM;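 active = growth AUC significantly below the DMSO wells by Dunnett test; inactive = the rest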
# In short: (§1)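 Growth was followed as A600, read hourly for 72 h on a plate reader after brief shaking. Isolates from Icelandic stream sediments and Silwood Park soil, and whole sediment communities, were first grown to carrying capacity in Luria–Bertani medium and then diluted 1:100 into 96-well plates with each chemical at 20 µM (1% DMSO). Relative growth (dAUC) is the spline-integrated area under the curve scaled to the mean of the DMSO controls, and the values are averages of three biological replicates.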
row,SMILES,relative growth
1,CCCSP(=O)(OCC)Oc1ccc(Br)cc1Cl (centres undefined),0.931 (inactive)
2,CC1(C(=O)Nc2ccc(O)c(Cl)c2Cl)CCCCC1,0.84 (inactive)
3,C[N+](C)(C)CCCl,0.998 (inactive)
4,CCc1cnc(C2=NC(C)(C(C)C)C(=O)N2)c(C(=O)O)c1 (centres undefined),0.975 (inactive)
5,CC[C@H](C)[C@H]1O[C@]2(C=C[C@@H]1C)C[C@@H]1C[C@@H](C/C=C(\C)[C@@H](O[C@H]3C[C@H](OC)[C@@H](O[C@H]4C[C@H](OC)[C@@H](O)[C@H](C)O4)[C@H](C)O3)[C@@H](C)/C=C/C=C3\CO[C@@H]4[C@H](O)C(C)=C[C@@H](C(=O)O1)[C@]34O)O2.CO[C@H]1C[C@H](O[C@H]2[C@H](C)O[C@@H](O[C@@H]3/C(C)=C/C[C@@H]4C[C@@H](C[C@]5(C=C[C@H](C)[C@@H](C(C)C)O5)O4)OC(=O)[C@@H]4C=C(C)[C@@H](O)[C@H]5OC/C(=C\C=C\[C@@H]3C)[C@]54O)C[C@@H]2OC)O[C@@H](C)[C@@H]1O,0.807 (inactive)
6,CCCCC(C#N)(Cn1cncn1)c1ccc(Cl)cc1 (centres undefined),0.958 (inactive)
7,Clc1ccc(C(c2ccc(Cl)cc2)C(Cl)(Cl)Cl)cc1,1.07 (inactive)
8,CCC(C)(C)C(=O)OC1=C(c2ccc(Cl)cc2Cl)C(=O)OC12CCCCC2,0.97 (inactive)
9,O=C1c2ccccc2C(=O)N1SC(Cl)(Cl)Cl,1.01 (inactive)
10,Cc1nnc(-c2ccccc2)c(=O)n1N,1.07 (inactive)
11,N#Cc1c(Cl)c(Cl)c(Cl)c(C#N)c1Cl,0.17 (active)
12,CC(C)N(C)S(=O)(=O)NC(=O)c1cc(-n2c(=O)cc(C(F)(F)F)n(C)c2=O)c(F)cc1Cl,1.05 (inactive)
13,COC(=O)N(C(=O)N1CO[C@@]2(C(=O)OC)Cc3cc(Cl)ccc3C2=N1)c1ccc(OC(F)(F)F)cc1,1 (inactive)
14,CN1COCN(Cc2cnc(Cl)s2)/C1=N\[N+](=O)[O-],1.01 (inactive)
15,CCCN(CCC)C(=O)SCc1ccccc1,1.05 (inactive)
16,OC(Cn1cncn1)(c1ccc(F)cc1)c1ccccc1F (centres undefined),0.971 (inactive)
17,CC(C1CC1)C(O)(Cn1cncn1)c1ccc(Cl)cc1 (centres undefined),0.947 (inactive)
18,COC(=O)c1ccccc1S(=O)(=O)NC(=O)Nc1nc(C)nc(OC)n1,1.15 (inactive)
19,CN(C)C(CSS(=O)(=O)O)CSS(=O)(=O)O,0.931 (inactive)

row,SMILES,relative growth
1,CNC(=O)c1cc(Cl)cc(C)c1NC(=O)c1cc(Br)nn1-c1ncccc1Cl,0.944 (inactive)
2,CO/C=C(/C(=O)OC)c1ccccc1Oc1cc(Oc2ccccc2C#N)ncn1,0.967 (inactive)
3,O=C(NC(=O)c1c(F)cccc1F)Nc1ccc(OC(F)(F)C(F)OC(F)(F)F)c(Cl)c1 (centres undefined),0.952 (inactive)
4,N#Cc1cc(Br)c(O)c(Br)c1,0.751 (inactive)
5,CCOCN(C(=O)CCl)c1c(C)cccc1CC,0.909 (inactive)
6,CC1(C)[C@H](/C=C(\Cl)C(F)(F)F)[C@@H]1C(=O)OC(C#N)c1cccc(Oc2ccccc2)c1 (some centres undefined),1.28 (inactive)
7,C#CCOc1ccc(CCNC(=O)C(OCC#C)c2ccc(Cl)cc2)cc1OC (centres undefined),1.06 (inactive)
8,O=[N+]([O-])/N=C1\NCCN1Cc1ccc(Cl)nc1,0.991 (inactive)
9,Fc1ccc(Oc2ccnc3cc(Cl)cc(Cl)c23)cc1,0.992 (inactive)
10,CC(Oc1ccc(Oc2ncc(C(F)(F)F)cc2Cl)cc1)C(=O)O (centres undefined),1.11 (inactive)
11,O=C(O)CNCP(=O)(O)O,1.03 (inactive)
12,C[N+]1(C)CCCCC1,1.02 (inactive)
13,Oc1ccc(Cl)cc1Cc1cc(Cl)ccc1O,0.0117 (active)
14,CCOP(=S)(OCC)Oc1cc(C)nc(C(C)C)n1,0.904 (inactive)
15,CC(C)N(C(=O)COc1nnc(C(F)(F)F)s1)c1ccc(F)cc1,1.02 (inactive)
16,CCCC1COC(Cn2cncn2)(c2ccc(Cl)cc2Cl)O1 (centres undefined),0.931 (inactive)
17,Nc1c([N+](=O)[O-])ccc(Oc2ccccc2)c1Cl,0.888 (inactive)
18,COC(=O)N(OC)c1ccccc1COc1ccn(-c2ccc(Cl)cc2)n1,0.863 (inactive)

# Test system: Serratia 1 (Serratia sp. 2015-2462-01)
# Assay: as above
# Settings: 20 µM
# In short: as §1
row,SMILES,relative growth
1,CCCSP(=O)(OCC)Oc1ccc(Br)cc1Cl (centres undefined),0.955 (inactive)
2,CC1(C(=O)Nc2ccc(O)c(Cl)c2Cl)CCCCC1,0.976 (inactive)
3,C[N+](C)(C)CCCl,0.962 (inactive)
4,CCc1cnc(C2=NC(C)(C(C)C)C(=O)N2)c(C(=O)O)c1 (centres undefined),0.958 (inactive)
5,CC[C@H](C)[C@H]1O[C@]2(C=C[C@@H]1C)C[C@@H]1C[C@@H](C/C=C(\C)[C@@H](O[C@H]3C[C@H](OC)[C@@H](O[C@H]4C[C@H](OC)[C@@H](O)[C@H](C)O4)[C@H](C)O3)[C@@H](C)/C=C/C=C3\CO[C@@H]4[C@H](O)C(C)=C[C@@H](C(=O)O1)[C@]34O)O2.CO[C@H]1C[C@H](O[C@H]2[C@H](C)O[C@@H](O[C@@H]3/C(C)=C/C[C@@H]4C[C@@H](C[C@]5(C=C[C@H](C)[C@@H](C(C)C)O5)O4)OC(=O)[C@@H]4C=C(C)[C@@H](O)[C@H]5OC/C(=C\C=C\[C@@H]3C)[C@]54O)C[C@@H]2OC)O[C@@H](C)[C@@H]1O,0.958 (inactive)
6,CCCCC(C#N)(Cn1cncn1)c1ccc(Cl)cc1 (centres undefined),0.973 (inactive)
7,Clc1ccc(C(c2ccc(Cl)cc2)C(Cl)(Cl)Cl)cc1,1.05 (inactive)
8,CCC(C)(C)C(=O)OC1=C(c2ccc(Cl)cc2Cl)C(=O)OC12CCCCC2,0.978 (inactive)
9,O=C1c2ccccc2C(=O)N1SC(Cl)(Cl)Cl,0.947 (inactive)
10,Cc1nnc(-c2ccccc2)c(=O)n1N,0.966 (inactive)
11,N#Cc1c(Cl)c(Cl)c(Cl)c(C#N)c1Cl,0.92 (inactive)
12,CC(C)N(C)S(=O)(=O)NC(=O)c1cc(-n2c(=O)cc(C(F)(F)F)n(C)c2=O)c(F)cc1Cl,0.977 (inactive)
13,COC(=O)N(C(=O)N1CO[C@@]2(C(=O)OC)Cc3cc(Cl)ccc3C2=N1)c1ccc(OC(F)(F)F)cc1,0.967 (inactive)
14,CN1COCN(Cc2cnc(Cl)s2)/C1=N\[N+](=O)[O-],0.99 (inactive)
15,CCCN(CCC)C(=O)SCc1ccccc1,0.998 (inactive)
16,OC(Cn1cncn1)(c1ccc(F)cc1)c1ccccc1F (centres undefined),0.991 (inactive)
17,CC(C1CC1)C(O)(Cn1cncn1)c1ccc(Cl)cc1 (centres undefined),1 (inactive)
18,COC(=O)c1ccccc1S(=O)(=O)NC(=O)Nc1nc(C)nc(OC)n1,1.11 (inactive)
19,CN(C)C(CSS(=O)(=O)O)CSS(=O)(=O)O,0.953 (inactive)

row,SMILES,relative growth
1,CNC(=O)c1cc(Cl)cc(C)c1NC(=O)c1cc(Br)nn1-c1ncccc1Cl,1.04 (inactive)
2,CO/C=C(/C(=O)OC)c1ccccc1Oc1cc(Oc2ccccc2C#N)ncn1,0.967 (inactive)
3,O=C(NC(=O)c1c(F)cccc1F)Nc1ccc(OC(F)(F)C(F)OC(F)(F)F)c(Cl)c1 (centres undefined),0.995 (inactive)
4,N#Cc1cc(Br)c(O)c(Br)c1,0.998 (inactive)
5,CCOCN(C(=O)CCl)c1c(C)cccc1CC,0.95 (inactive)
6,CC1(C)[C@H](/C=C(\Cl)C(F)(F)F)[C@@H]1C(=O)OC(C#N)c1cccc(Oc2ccccc2)c1 (some centres undefined),1.01 (inactive)
7,C#CCOc1ccc(CCNC(=O)C(OCC#C)c2ccc(Cl)cc2)cc1OC (centres undefined),0.968 (inactive)
8,O=[N+]([O-])/N=C1\NCCN1Cc1ccc(Cl)nc1,0.968 (inactive)
9,Fc1ccc(Oc2ccnc3cc(Cl)cc(Cl)c23)cc1,1.01 (inactive)
10,CC(Oc1ccc(Oc2ncc(C(F)(F)F)cc2Cl)cc1)C(=O)O (centres undefined),0.972 (inactive)
11,O=C(O)CNCP(=O)(O)O,1.01 (inactive)
12,C[N+]1(C)CCCCC1,1.03 (inactive)
13,Oc1ccc(Cl)cc1Cc1cc(Cl)ccc1O,0.46 (active)
14,CCOP(=S)(OCC)Oc1cc(C)nc(C(C)C)n1,0.958 (inactive)
15,CC(C)N(C(=O)COc1nnc(C(F)(F)F)s1)c1ccc(F)cc1,0.984 (inactive)
16,CCCC1COC(Cn2cncn2)(c2ccc(Cl)cc2Cl)O1 (centres undefined),0.944 (inactive)
17,Nc1c([N+](=O)[O-])ccc(Oc2ccccc2)c1Cl,0.946 (inactive)
18,COC(=O)N(OC)c1ccccc1COc1ccn(-c2ccc(Cl)cc2)n1,0.984 (inactive)
